Source: PubChem BioAssay (Tox21)
Inconclusive results are not listed. Calls of active or inactive are those of the source. The call rests on the fitted dose curve; in most records, active means well fitted activation curve with a large enough effect in the repeat runs; inconclusive means weak or mixed curves; inactive means flat fitted curve, though single readings scatter.

Assay: Caspase-3/7 induction in HepG2 cells by small molecules, qHTS assay (AID 1346978); further: nearly all actives have a fitted effect of over 15% in size
Conditions: HepG2 caspase-3/7 activation, Caspase-Glo luminescence, 17 h; series mostly up to 92.4 µM; caspase activation: at the top concentration
From the text: National Center for Advancing Translational Sciences [NCATS] NIH Chemical Genomics Center [NCGC] U.S. Environmental Protection Agency [EPA] National Institutes of Environmental Health Sciences [NIEHS] National Toxicology Program [NTP] Assay overview: Apoptosis is a process of programmed cell death and plays a central role in the development of multicellular organisms. It is a highly regulated process and induces cell death by activating caspases, which are the members of cysteine aspartic acid-specific protease (caspase) family. Caspases involved in apoptosis are classified by their mechanism of action as initiator caspases (caspase-2, -8, -9 and -10) and executioner caspases (caspase-3, -6, and -7). Inhibition of apoptosis results in number of cancers, autoimmune diseases, inflammatory diseases and viral infection. To identify small molecule compounds that induce apoptosis, a homogeneous, luminescent Caspase-Glo 3/7 assay was used. Wild type HepG2 cells were used to screen Tox21 libraries for identifying caspase-3/7 activity inducers.
Assay Protocol Summary: HepG2 cells were dispensed at 2,000 per well in 5uL of culture medium into white solid bottom 1536-well plates (Corning Life Sciences, Corning, NY) using a Multidrop Combi (Thermo Scientific, Waltham, MA) dispenser. The assay plates were incubated at 37 C and 5% CO2 for 5hr, and then 23nL of compounds dissolved in DMSO and positive control were transferred using a Pintool station (Wako, San Diego, CA). The assay plates were incubated at 37C and 5% CO2 for 17hr. For caspase-3/7 activity read, 4uL of Caspase-Glo 3/7 reagent (Promega Corporation, Madison, WI) was added to each well of the assay plates using Flying Reagent Dispenser (FRD, Aurora Discovery, San Diego, CA) and incubated the assay plates at room temperature for 30min. The luminescence signal was quantified using a ViewLux plate reader (Perkin Elmer, Shelton, CT).
On the % scale 0 is the no-effect control and ±100 the full control effect; potency means the concentration at half of the fitted maximal effect.

| SMILES | caspase activation | Potency |
| --- | --- | --- |
| N#CC1(N=NC2(C#N)CCCCC2)CCCCC1 | 0.561% (inactive) |  |
| O=C(Cl)OCCOCCOC(=O)Cl | 0.118% (inactive) |  |
| O=C(O)CCCOc1ccc(Cl)cc1Cl |  | inactive |
| O=C=NC1CCCCC1 | -1.07% (inactive) |  |
| Cc1nc2ccccc2c(=O)n1-c1ccccc1Cl | -0.842% (inactive) |  |
| O=C(O)c1cc(I)cc(I)c1I | -0.836% (inactive) |  |
| Cc1nc(N(C)C)nc(OC(=O)N(C)C)c1C | -0.185% (inactive) |  |
| Nc1cc(Cl)cc(C(=O)O)c1Cl |  | inactive |
| CC(C)CCCCCCCOC(=O)c1ccccc1C(=O)OCCCCCCCC(C)C | 0.538% (inactive) |  |
| O=C(Cc1ccccc1)OCCc1ccccc1 | 0.197% (inactive) |  |
| CCOP(=S)(S)OCC | -1.31% (inactive) |  |
| Nc1ccccc1C(=O)OCC(O)CO (stereo not given) | -1.06% [at 42.5 µM] (inactive) |  |
| CCCCCl | 0.354% (inactive) |  |
| CCCC[P+](CC)(CCCC)CCCC (tested in a mixture with another compound) | 1.68% (inactive) |  |
| Cc1nnc(-c2ccccc2)c(=O)n1N | -1.75% (inactive) |  |
| COc1cc(C[C@@H](C)N)c(OC)cc1Br | -0.318% (inactive) |  |
| O=[N+]([O-])c1cc(Cl)c(Cl)cc1Cl | 1.58% (inactive) |  |
| CC(Cc1ccccc1)NCc1ccccc1Cl (stereo not given) | 1.88% [at 42.5 µM] (inactive) |  |
| C[N+](C)(C)CCOC(=O)C(O)(c1ccccc1)c1ccccc1 | -1.48% [at 42.5 µM] (inactive) |  |
| N#CC(C#N)=C(C#N)C#N | 0.351% (inactive) |  |

| SMILES | caspase activation | Potency |
| --- | --- | --- |
| O=C(O)c1cc(Cl)ccc1Cl | 0.281% (inactive) |  |
| CCC1CCC(=O)O1 (stereo not given) | -0.888% (inactive) |  |
| Clc1ccc(Cl)c(Cl)c1 |  | inactive |
| Cc1ccc2c(C)cccc2c1 | 0.539% (inactive) |  |
| CCOC(=O)NC(O)C(Cl)(Cl)Cl (stereo not given) | -0.0706% [at 42.5 µM] (inactive) |  |
| C[N+]1(CCC(C(N)=O)(c2ccccc2)c2ccccc2)CCCCC1 | 0.634% [at 42.5 µM] (inactive) |  |
| c1ccc2sc(SNC3CCCCC3)nc2c1 |  | inactive |
| O=C(O)C(F)(F)C(F)(F)C(F)(F)C(F)(F)C(F)(F)C(F)(F)C(F)(F)C(F)(F)F | 3.54% (inactive) |  |
| CCC(C)(C)c1ccc(O)c(C(C)(C)CC)c1 |  | 21.7 µM (active) |
| O=C(NCNC(=O)NC1C(=O)NC(=O)N1CO)NC1C(=O)NC(=O)N1CO (stereo not given) | -0.745% (inactive) |  |
| CCOC(=O)C1OC1(C)c1ccccc1 (stereo not given) |  | inactive |
| CC(C)CCON=O | 0.278% (inactive) |  |
| C=C(C)C(=O)OCCCCOC(=O)C(=C)C | -0.166% (inactive) |  |
| CC(Oc1cc(Cl)c(Cl)cc1Cl)C(=O)O (stereo not given) | 0.155% (inactive) |  |
| O=S(=O)(Cl)Cl | -0.474% (inactive) |  |
| CC(C)(C)CC(C)(C)c1ccc(O)cc1 |  | 51.4 µM (active) |
| CCCCC#N | -0.176% (inactive) |  |
| C#C[C@]1(O)CC[C@H]2[C@@H]3CCC4=CC(=O)CCC4=C3C=C[C@@]21CC | 0.858% [at 42.5 µM] (inactive) |  |
| CCCC(C)(COC(N)=O)COC(=O)NC(C)C (stereo not given) |  | inactive |
| CN(C)N | 0.141% (inactive) |  |
